# Source: PubChem BioAssay (NCATS)
# Where “and” joins values, the source holds several entries; their conditions need not be identical. Equal values may be shown once. Inconclusive results are not listed. Entries that show only a call come without a potency. Where a structure was tested more than once in an assay, its records may differ in their call. Calls of active or inactive are those of the source. The call rests on the fitted dose curve; in most records, active means well fitted curve in the direction sought with a large enough effect; inconclusive means small, poorly fitted or top-dose-only effect, or another doubt; inactive means no such curve, though single readings can be large; an effect the other way counts as inactive or inconclusive.
# Experiments:
# [1] = NS1 protein of Zika virus - qHTS assay to identify small molecule inhibitors in human HEK 293 cells (AID 1347053); further: nearly all actives have a fitted effect of over 55% in size
# Procedure, shortened: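 Read-out is a two-antibody TR-FRET for ZIKV NS1, normalized between uninfected cells and infected cells. Compound added 1 h before MR766 infection at MOI 0.5; human HEK 293 cells incubated 24 h, 37 C.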
# [2] = qHTS of pediatric cancer cell lines to identify multiple opportunities for drug repurposing: Primary screen for TC32 cells (AID 1347089); further: nearly all actives have a fitted effect of over 60% in size
# Procedure, shortened: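 Luminescent ATP read-out (CellTiter-Glo) of metabolically active TC32 cells after 48 h exposure. Concentration-response curves came from 11-point (MIPE, 0.78 nM–46 µM) or 8-point (NPC, 0.59 nM–46 µM) primary titrations; follow-up used 11 points.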
# [3] = qHTS of pediatric cancer cell lines to identify multiple opportunities for drug repurposing: Primary screen for DAOY cells (AID 1347090); further: nearly all actives have a fitted effect of over 55% in size
# Procedure, shortened: (§1)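 Cell viability, CellTiter-Glo luminescence; 500-1,000 cells/well, 8- or 11-point titration, 48 h compound exposure at 37 degrees C, 5% CO2. Controls: DMSO neutral, bortezomib 2.3 µM final as positive.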
# [4] = qHTS of pediatric cancer cell lines to identify multiple opportunities for drug repurposing: Primary screen for SJ-GBM2 cells (AID 1347091)
# Procedure, shortened: as §1
# [5] = qHTS of pediatric cancer cell lines to identify multiple opportunities for drug repurposing: Primary screen for A673 cells (AID 1347092); further: nearly all actives have a fitted effect of over 45% in size
# Procedure, shortened: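 Cell viability of A673 measured by CellTiter-Glo ATP luminescence after 48 hours compound exposure. Dilution series spanned 0.78 nM to 46 µM (MIPE, 11-point) or 0.59 nM to 46 µM (NPC, 8-point); bortezomib 2.3 uM positive control.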
# [6] = qHTS of pediatric cancer cell lines to identify multiple opportunities for drug repurposing: Primary screen for SK-N-MC cells (AID 1347093)
# Procedure, shortened: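 Metabolically active cells were quantified by ATP-dependent luminescence (CellTiter-Glo, 15 min at room temperature) following 48 h treatment. Cells had been plated at 500-1,000 per well and settled for 5 h beforehand.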
# [7] = qHTS of pediatric cancer cell lines to identify multiple opportunities for drug repurposing: Primary screen for BT-37 cells (AID 1347094)
# Procedure, shortened: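 Viability was measured as metabolically active cells after 48 hours of treatment, read by CellTiter-Glo luminescence. Compounds were tested at multiple final concentrations, giving concentration-response curves.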
# Potency means the concentration at half of the fitted maximal effect.
SMILES,Potency [1],Potency [2],Potency [3],Potency [4],Potency [5],Potency [6],Potency [7]
NS(=O)(=O)c1cc(C(=O)O)c(NCc2ccco2)cc1Cl,inactive,inactive,inactive,inactive,inactive,inactive,inactive
CC1=C(C(=O)O)N2C(=O)[C@@H](NC(=O)[C@H](N)C3=CCC=CC3)[C@H]2SC1,inactive,inactive,inactive,inactive,inactive,inactive,inactive
Nc1cc(C(Cl)=C(Cl)Cl)c(S(N)(=O)=O)cc1S(N)(=O)=O,inactive,inactive,inactive,inactive,inactive,inactive,inactive
CC(=O)Nc1ccc(O)cc1,inactive,inactive,inactive,inactive,inactive,inactive,inactive
COCCCN1CCC(NC(=O)c2cc(Cl)c(N)c3c2OCC3)CC1,inactive,inactive,inactive,inactive,inactive,inactive,inactive
CCC1=C(C)CN(C(=O)NCCc2ccc(S(=O)(=O)NC(=O)NC3CCC(C)CC3)cc2)C1=O (stereo not drawn),inactive,inactive,inactive,inactive,inactive,inactive,inactive
O=C(OC1C[C@H]2CC[C@@H](C1)[N+]21CCCC1)C(O)(c1ccccc1)c1ccccc1 (stereo partly drawn),inactive,inactive,inactive,inactive,inactive,14.8 µM (active),inactive
CCC(C)(Oc1ccc(C2(c3ccc(OC(C)(CC)C(=O)O)cc3)CCCCC2)cc1)C(=O)O (stereo not drawn),inactive,inactive,inactive,inactive,inactive,inactive,inactive
CC(C)c1ccc2oc3nc(N)c(C(=O)O)cc3c(=O)c2c1,inactive,inactive,inactive,inactive,inactive,inactive,inactive
C[Se]CCC(N)C(=O)O (stereo not drawn),inactive,inactive,inactive,inactive,inactive,54 µM (active),inactive
COc1cc2c(N3CCN(C(=O)Nc4ccc(OC(C)C)cc4)CC3)ncnc2cc1OCCCN1CCCCC1,inactive,inactive,inactive,inactive,29.6 µM (active),23.5 µM (active),–
CC[C@]1(O)C[C@H]2CN(CCc3c([nH]c4ccccc34)[C@@](C(=O)OC)(c3cc4c(cc3OC)N(C=O)[C@H]3[C@@](O)(C(=O)OC)[C@H](OC(C)=O)[C@]5(CC)C=CCN6CC[C@]43[C@@H]65)C2)C1,1.18 µM (active) and inactive,33 nM (active) and 83.6 nM (active),59 nM (active) and 26.6 nM (active),1 nM (active) and 84.1 nM (active),4.7 nM (active) and 5.3 nM (active),11.8 nM (active) and 6.7 nM (active),21.7 nM (active) and 17.4 nM (active)
Nc1ccc(S(N)(=O)=O)cc1,inactive,inactive,inactive,inactive,inactive,inactive,inactive
CNC[C@@H](O)[C@@H](O)[C@H](O)[C@H](O)CO,inactive,inactive,inactive,inactive,inactive,23.5 µM (active),inactive
Cc1cc(=O)oc2cc(O)ccc12,inactive,inactive,inactive,inactive,inactive,inactive,inactive
N[C@@H](Cc1cc(I)c(Oc2cc(I)c(O)c(I)c2)c(I)c1)C(=O)O,inactive,inactive,inactive,inactive,inactive,inactive,inactive
CCOc1cc(CC(=O)N[C@@H](CC(C)C)c2ccccc2N2CCCCC2)ccc1C(=O)O,inactive,inactive,inactive,inactive,inactive,4.69 µM (active),inactive
Cc1nc2n(c(=O)c1CCN1CCC(c3noc4cc(F)ccc34)CC1)CCCC2,inactive,inactive,inactive,inactive,inactive,inactive,inactive

SMILES,Potency [1],Potency [2],Potency [3],Potency [4],Potency [5],Potency [6],Potency [7]
CC(C)C[C@H](NC(=O)[C@H](Cc1ccccc1)NC(=O)c1cnccn1)B(O)O,33.2 nM (active),83.6 nM (active),29.6 nM (active),26.6 nM (active),0.0531 µM (active),0.006 µM (active),0.0347 µM (active)
CCCCc1ccc2nc(NC(=O)OC)[nH]c2c1,1.32 µM (active) and inactive,117 nM (active) and 47 nM (active),26.6 nM (active),1 nM (active) and 106 nM (active),9.3 nM (active) and 21.1 nM (active),5.3 nM (active) and 26.6 nM (active),43.2 nM (active) and 61.7 nM (active)
CN(C)CCc1c[nH]c2ccc(Cn3cncn3)cc12,inactive,inactive,inactive,inactive,inactive,inactive,19.3 µM (active)
CC(C)[C@H](N)C(=O)OCCOCn1cnc2c(=O)[nH]c(N)nc21,inactive,inactive,inactive,inactive,inactive,inactive,inactive
CCCCC(CC)COC(=O)C(C#N)=C(c1ccccc1)c1ccccc1 (stereo not drawn),inactive and 23.5 µM (active),inactive,inactive,inactive,inactive,16.8 µM (active) and 7.43 µM (active),inactive
C=CCc1cc(OC)c(O)c(C(=O)NCCO)c1,inactive,inactive,inactive,inactive,inactive,inactive,inactive
Nc1ncn([C@H]2C[C@H](O)[C@@H](CO)O2)c(=O)n1,inactive,inactive,inactive,inactive,inactive,inactive,inactive
NC(=O)Cc1cccc(C(=O)c2ccccc2)c1N,inactive,inactive,inactive,inactive,inactive,inactive,inactive
S=c1nc[nH]c2nc[nH]c12,14800 nM (active),8.36 µM (active) and 20.8 µM (active),2.66 µM (active) and 5.9 µM (active),1.19 µM (active) and 3.32 µM (active),1.33 µM (active),11.8 µM (active),2.46 µM (active) and 3.43 µM (active)
CCc1nc(N)nc(N)c1-c1ccc(Cl)cc1,9350 nM (active),3.74 µM (active) and 11.7 µM (active),5.31 µM (active) and 18.7 µM (active),2.66 µM (active) and 4.18 µM (active),10.6 µM (active) and 14.8 µM (active),668 nM (active) and 1.18 µM (active),6.92 µM (active)
Oc1ccc(OCc2ccccc2)cc1,inactive,inactive,inactive,inactive,inactive,inactive,inactive
CN(C)c1ccc2nc3ccc(=[N+](C)C)cc-3sc2c1,inactive,16.5 µM (active) and 21 µM (active),2.35 µM (active) and 6.68 µM (active),3.32 µM (active) and 2.66 µM (active),9.35 µM (active) and 8.41 µM (active),1.18 µM (active) and 1.19 µM (active),19.3 µM (active) and 15.5 µM (active)
CCOC(=O)c1c(C)n(C)c2ccc(O)cc12,inactive,inactive,inactive,inactive,inactive,inactive,inactive
Cc1nccn1CC1CCc2c(c3ccccc3n2C)C1=O (stereo not drawn),inactive,inactive,inactive,inactive,inactive,inactive,inactive
CCCOc1ccc2nc(NC(=O)OC)[nH]c2c1,46.9 nM (active),187 nM (active) and 131 nM (active),66.8 nM (active) and 14.8 nM (active),1 nM (active),33.5 nM (active) and 11.8 nM (active),0.0422 µM (active),123 nM (active) and 27.3 nM (active)
CC1Cc2ccccc2N1NC(=O)c1ccc(Cl)c(S(N)(=O)=O)c1 (stereo not drawn),inactive,inactive,inactive,inactive,inactive,inactive,inactive
O=C(O)c1cn(-c2ccc(F)cc2)c2cc(N3CCNCC3)c(F)cc2c1=O,inactive,inactive,inactive,inactive,inactive,inactive,inactive
CCN(CC)CCOc1ccc(Cc2ccccc2)cc1,inactive,inactive,inactive,–,–,inactive,–
